Experimental data: PubChem BioAssay AID1345082 (National Center for Advancing Translational Sciences (NCATS), 2018)
Hit rate of the full screen: of about 94,000 compounds, about 4,000 (4.3%) were called active. Inconclusive results (about 29%) are left out. The call rests on the fitted dose curve; in most records, active means well fitted inhibition curve with a large enough effect; inconclusive means small, poorly fitted or top-dose-only effect; inactive means no such curve, though single readings can be large or run the other way. The sample as a whole holds a higher share of actives than the screen did.

assay: Cytotoxic Profiling in NIH 3T3 Cell Line of Diverse Libraries Using Quantitative High-Throughput Screening; settings: NIH 3T3 viability, CellTiter-Glo ATP luminescence, 48-72 h; series mostly up to 96.7 µM; activity change, negative = cytotoxicity: at the top concentration; further: nearly all actives have a fitted effect of over 55% in size
In short: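 ATP-dependent luminescence (CellTiter-Glo) served as the viability signal for NIH 3T3 cells treated with compound for 48 or 72 hr at 37 °C.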
On the % scale 0 is the no-effect control and ±100 the full control effect; potency means the concentration at half of the fitted maximal effect.

| SMILES | Potency | activity change, negative = cytotoxicity | outcome |
| --- | --- | --- | --- |
| CC/C=C/CC(=O)N1CCC2(CCN(Cc3cccnc3)CC2)C(CO)C1 (stereo unspecified) |  | 3% (inactive) |  |
| O=C(C1CCCCC1)N1CCCC(n2cc(-c3nc(-c4ccccc4)no3)nn2)C1 (stereo unspecified) |  | -29.6% (inactive) |  |
| CN1CC(=O)N(C2CCCNCC2)Cc2c1ncnc2N1CCCC(F)C1 (stereo unspecified) |  | -4.05% (inactive) |  |
| O=C(Cc1cccnc1)N1CCCC(c2nc(CCOCC3CCCC3)no2)C1 (stereo unspecified) |  | -8.29% (inactive) |  |
| CC(=O)N1CCN(C(=O)C[C@@H]2c3nc(NC(=O)c4cccs4)sc3C[C@@H]3[C@](C)(CO)[C@H](O)CC[C@]32C)CC1 |  | -7.77% (inactive) |  |
| CC(C)(C)c1ccc(C(=O)N2C[C@@H](CO)[C@H](c3ccccn3)C2)cc1 |  | -21% (inactive) |  |
| COc1cccc(F)c1C(=O)N1C[C@H](N)C[C@H]1C(=O)NC(C)C |  | -22.2% (inactive) |  |
| COC(=O)[C@@H]1C[C@@H](NC(=O)c2ccc(-c3nnn(C)n3)cc2)CN1C |  | 0.0956% (inactive) |  |
| O=C(NCCc1ccc(Cl)cc1)c1ccc2oc(-c3cccnc3)nc2c1 |  | -15.1% (inactive) |  |
| COCCn1c2c(c(=O)n1-c1ccccc1)CCN(Cc1cccc(C#N)c1)C2 | 100 µM (active) |  |  |
| COc1ccccc1Nc1ccnc(N2CCC(NC(=O)NC(C)C)CC2)n1 |  | -11.6% (inactive) |  |
| COc1ccccc1C(=O)N1CCc2nnc([C@@H]3C[C@@H](O)CN3C)n2CC1 |  |  | inactive |
| O=C(NCc1nnc2n1C(C(=O)NC1CC1)CC2)c1ccncc1 (stereo unspecified) |  | -3.99% (inactive) |  |
| COc1cccc2c1CCN=C2C[C@H]1CN(C(=O)C(C)(C)C)CC[C@H]1CC(=O)O |  | -20.9% [at 174 µM] (inactive) |  |
| O=C(NCCCc1ccccc1)C1CCc2nnc(-c3cccc(C(F)(F)F)c3)n21 (stereo unspecified) |  | -28.9% (inactive) |  |
| COc1ccc(CNC(=O)Cc2c[nH]c3ncc(-c4ccccc4)cc23)cc1OC | 39.8 µM (active) |  |  |
| Cc1nc(N2CCC(C(=O)NCc3ccc(C(C)C)cc3)CC2)cc(C(F)(F)F)n1 | 25.1 µM (active) |  |  |
| Cc1cc(Cn2cc3c4c(cccc42)[C@H](CC(C)C)N[C@H](C(=O)N2CCCCCC2)C3)no1 | 31.6 µM (active) |  |  |
| c1cc(-c2ccc3c(c2)OCCCO3)n2ncnc2n1 |  | -6.36% (inactive) |  |
| CC(C)NC(=O)N1CCN(CCCn2nc3n(c2=O)CCCC3)CC1 |  | -16.3% (inactive) |  |
| O=C(C1CC1)N1CCn2c(nn(-c3ccc(F)cc3)c2=O)C1 |  | -29.2% [at 138 µM] (inactive) |  |

| SMILES | Potency | activity change, negative = cytotoxicity | outcome |
| --- | --- | --- | --- |
| O=C1CCN(Cc2ccncc2)CCCC(C(=O)Nc2cccc(F)c2)CCN1 (stereo unspecified) |  | -3.66% (inactive) |  |
| CC(C)c1nc2c(c(-c3ccc(Cl)cc3)n1)CN(C(=O)c1ccccc1)CC2 |  | -19.8% (inactive) |  |
| Cc1nc(C)c(C(=O)N2CCC(Oc3ccccc3-c3nc(-c4ccccc4)no3)C2)s1 (stereo unspecified) | 39.8 µM (active) |  |  |
| CN(c1ccccc1)c1cc(=O)c2ccnc(-c3ccc(CO)cc3)c2o1 | 8.91 µM (active) |  |  |
| COc1ccc(CC(=O)NC2CCN(Cc3ccc(-c4ccccc4OC)cc3)C2)cc1 (stereo unspecified) | 31.6 µM (active) |  |  |
| C=CCNC(=O)c1ccc2ccnn2c1 |  | -2.27% [at 174 µM] (inactive) |  |
| COc1cccc(NC(=O)c2ccc3c(c2)NC(C)(COc2ccccc2)CO3)c1 (stereo unspecified) | 39.8 µM (active) |  |  |
| Cc1oc(-c2cccc(Oc3ccccc3)c2)nc1CN1CCOC(CCN)C1 (stereo unspecified) | 25.1 µM (active) |  |  |
| O=C(C1CCCC1)N1Cc2ccccc2CC2(CCCCN2CC2CCNCC2)C1 (stereo unspecified) | 17.8 µM (active) |  |  |
| CC(=O)c1ccc(NC(=O)N2CCc3c(nc(-c4ccc(F)cc4)[nH]c3=O)C2)cc1 |  | -8.56% (inactive) |  |
| COCCNC(=O)c1nc(-c2cc(Cl)cc(Cl)c2)c2ccccn12 |  | -29.4% (inactive) |  |
| COc1ccccc1-c1ccc(C(=O)N2CCC(C(=O)NC3CC3)CC2)cc1 |  | -28.9% (inactive) |  |
| COC[C@@H]1[C@@H](NC(=O)Cc2nn(C)c(=O)c3ccccc23)[C@@H]2CCO[C@H]12 |  |  | inactive |
| CCn1nccc1C(=O)N1CCCCCC1c1nc(C2CC2)no1 (stereo unspecified) |  | -20.5% (inactive) |  |
| O=C(Nc1cccc(Cl)c1)[C@@H]1C[C@@H](c2ccc(F)cc2)N([S+](=O)([O-])c2cccnc2)C1 | 35.5 µM (active) |  |  |
| CC1=C[C@@H](CNC(=O)NC(C)C)[C@H](C(C)C)C[C@H]1Cc1nnc(-c2ccncc2)o1 | 56.2 µM (active) |  |  |
| CCOc1ccccc1C1NC(=O)N(CC(=O)Nc2c(C)cccc2Cl)C2=C1C(=O)OC2 (stereo unspecified) |  | -3.32% (inactive) |  |
| O=C(O)CCn1ncc2cc(OC3CCN(C(=O)C4CCCC4)CC3)ccc21 | 44.7 µM (active) |  |  |
| O=C1NCCCCCN(C(=O)NCCc2ccccc2)[C@H]2CCC[C@@H]12 |  | -18.9% (inactive) |  |
| O=C(NC1CCCC1)NC1CCN(c2ccc3nnc(-c4ccccc4)n3n2)CC1 |  | -31.4% (inactive) |  |
| N#Cc1cccc(CN2CCc3nc(N4CCc5ccccc5C4)[nH]c(=O)c3CC2)c1 |  | -0.249% (inactive) |  |

| SMILES | Potency | activity change, negative = cytotoxicity | outcome |
| --- | --- | --- | --- |
| COc1ccc(-c2ccc(C(=O)NCc3ccc(F)cc3)cc2)nn1 |  | -1.17% [at 138 µM] (inactive) |  |
| O=C(NCc1ccc2c(c1)OCO2)c1noc(-c2ccc(F)cc2)n1 |  | -28.9% (inactive) |  |
| COc1ccccc1C(=O)N1CCC2(CC1)C(=O)Nc1ccccc12 |  | -2.43% (inactive) |  |
| Cc1nc2scc(CC(=O)NC(C)C)n2c(=O)c1-c1cc(C)n(-c2cccc(Cl)c2)n1 |  |  | inactive |
| O=C(CCC1CCCN(S(=O)(=O)c2ccc(F)cc2)C1)NC1CCS(=O)(=O)C1 (stereo unspecified) |  | -23% (inactive) |  |
| COc1ccc(-c2cc(N3CCCN(C(=O)c4ccc(C)cc4)CC3)n[nH]2)cc1 |  | -21.8% (inactive) |  |
| Cc1cccc(-c2nc3ccc(C(=O)N4CCCCC4)cc3o2)n1 | 10 µM (active) |  |  |
| COc1cccc(NC(=O)Cn2c(-c3ccccc3)nc(C)cc2=O)c1 |  | -26.4% (inactive) |  |
| COC(=O)[C@@H]1C[C@H](NC(=O)c2c(Cl)cccc2Cl)CN1C |  | 0.966% (inactive) |  |
| COC(=O)C1CCN(C(=O)CC[C@H]2CNC(=O)[C@@H]3[C@@H](CCN3Cc3cccs3)N2C)CC1 |  | -16% (inactive) |  |
| COc1ccc(-c2cccc(C(=O)N3CCN(C(=O)c4ccc(Cl)nc4)CC3)c2)nn1 |  | -9.4% (inactive) |  |
| COCCN1C(=O)c2cccn2CC1CNC(=O)c1cc2ccccc2[nH]1 (stereo unspecified) |  | -6.67% (inactive) |  |
| CN1CCCCCCN(C(=O)C2CCC2)[C@H]2CCC[C@H]2C1=O |  | -7.21% (inactive) |  |
| COc1ccccc1-n1c(=O)c(C(=O)N2CCN([S+](C)(=O)[O-])CC2)nc2cccnc21 |  | -11.7% (inactive) |  |
| O=c1[nH]c(C2CCCN([S+](=O)([O-])c3cccc(C(F)(F)F)c3)C2)nn1-c1ccc(F)cc1 (stereo unspecified) |  | -13.8% (inactive) |  |
| COc1ccc(CNC(=O)CC[C@H]2CNC(=O)[C@@H]3[C@@H](CCN3C3CCOCC3)N2C)cc1 |  | 1.52% (inactive) |  |
| O=C1CCN(C(=O)Cc2cccc(F)c2)CCCC(c2nc(-c3cccnc3)no2)CCN1 (stereo unspecified) |  | -20% (inactive) |  |
| CCn1nc(C)c(-c2cc(C(=O)N3CCCCCCNC(=O)[C@@H]4CCCC[C@@H]43)no2)c1C |  | -26.8% (inactive) |  |
| CNC(=O)c1cc(C)nc2onc(C3CCN(C(=O)C4CCCCC4)C3)c12 (stereo unspecified) |  | -26.6% (inactive) |  |
